In PMC4336329 (PLoS ONE, 2015):
The campaign covered roughly 310,000 compounds. About 14,000 (4.5%) showed an effect of 50% or more. The effect is printed as a negative number. The full list was thinned out, with strong results kept by preference.

Each molecule was assayed against human ether-à-go-go-related gene (hERG) potassium channel (human, UniProt Q12809) (assay: primary screen, population patch clamp on CHO cells stably expressing hERG; higher = less effect of the substance).
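Further: peak tail current of the secondary pulse compared with the same well before compound.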

Sequence of human ether-à-go-go-related gene (hERG) potassium channel (Q12809 whole entry, looked up): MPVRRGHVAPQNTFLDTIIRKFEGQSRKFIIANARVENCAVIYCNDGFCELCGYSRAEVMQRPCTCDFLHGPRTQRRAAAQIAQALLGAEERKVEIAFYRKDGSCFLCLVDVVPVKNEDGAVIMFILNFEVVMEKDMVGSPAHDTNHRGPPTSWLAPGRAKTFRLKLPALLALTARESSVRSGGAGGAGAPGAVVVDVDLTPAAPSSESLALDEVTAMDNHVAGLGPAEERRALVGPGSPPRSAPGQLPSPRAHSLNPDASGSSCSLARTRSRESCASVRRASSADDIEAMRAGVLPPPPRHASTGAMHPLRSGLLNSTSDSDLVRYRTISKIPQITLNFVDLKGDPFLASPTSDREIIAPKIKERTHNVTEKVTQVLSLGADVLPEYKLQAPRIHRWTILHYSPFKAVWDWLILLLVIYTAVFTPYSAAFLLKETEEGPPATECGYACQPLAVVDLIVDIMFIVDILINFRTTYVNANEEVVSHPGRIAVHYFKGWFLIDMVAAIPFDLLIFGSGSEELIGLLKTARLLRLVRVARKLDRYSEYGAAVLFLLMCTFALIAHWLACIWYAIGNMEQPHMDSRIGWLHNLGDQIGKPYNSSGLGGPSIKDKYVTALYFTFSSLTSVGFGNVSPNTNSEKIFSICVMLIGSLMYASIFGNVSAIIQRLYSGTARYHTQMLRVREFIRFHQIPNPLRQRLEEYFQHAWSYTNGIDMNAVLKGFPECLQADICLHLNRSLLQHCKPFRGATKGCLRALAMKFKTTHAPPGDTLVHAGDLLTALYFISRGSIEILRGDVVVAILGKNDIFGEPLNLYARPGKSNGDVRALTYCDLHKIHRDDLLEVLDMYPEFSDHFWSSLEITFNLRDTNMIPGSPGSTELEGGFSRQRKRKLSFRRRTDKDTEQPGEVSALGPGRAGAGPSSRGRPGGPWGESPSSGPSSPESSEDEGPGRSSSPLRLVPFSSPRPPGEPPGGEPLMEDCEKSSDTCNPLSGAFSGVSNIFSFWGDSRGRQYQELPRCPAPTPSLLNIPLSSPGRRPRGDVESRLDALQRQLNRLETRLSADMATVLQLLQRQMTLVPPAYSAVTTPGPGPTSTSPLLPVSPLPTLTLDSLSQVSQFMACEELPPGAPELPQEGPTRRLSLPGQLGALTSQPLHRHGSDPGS

Row | Structure (SMILES) | hERG current change (%, negative = inhibition) at 10uM [%]
1 | Cc1cccc(C)c1NC(=O)c1cccc2c1C(=O)N(C1CCCCC1)C2 | -7.01
2 | Cc1[nH]c2ccccc2c1/C=N/n1cnnc1 | 10.2
3 | Cc1cc(C)c2c(=O)[nH]n(C3CCCCCC3)c2n1 | 23.5
4 | Cc1c(CC(=O)NCCCC(=O)O)c(=O)oc2cc3c(cc12)CCC(C)(C)O3 | -64.5
5 | CC(C)C1N=C2c3ccccc3N=C(SCc3cc(=O)n4cc(Cl)ccc4n3)N2C1=O (stereo not shown) | -67
6 | CCCCn1c(O)c(N=NC(=O)c2ccncc2)c2cc(Br)ccc21 | -68.1
7 | O=Cc1cn(CCC(=O)O)nc1-c1cc2ccccc2o1 | -5.41
8 | CCOc1ccccc1NC(=O)Nc1ccsc1C(=O)OC | -62
9 | Cl.NC(N)=NC(N)=Nc1ccc(SC(F)(F)F)cc1 | -21.3
10 | COc1ccccc1C(=O)Nc1ccnn1C1CCN(Cc2ccccc2OCCO)CC1 | -78.7
11 | COC(=O)N/N=C/c1cn(CCCOc2ccccc2)c2ccccc12 | -4.14
12 | CN(Cc1ccc(Cl)s1)C(=O)CNC(=O)CNC(=O)c1ccc(Cl)cc1Cl | -56.8
13 | Cc1ccc(OCCCC(=O)Nc2ccc(Br)cc2)cc1 | 17.2
14 | CCOc1ccc(-c2nnn(CC(=O)c3ccc4c(c3)OCCO4)n2)cc1OCC | -1.86
15 | O=C(CN1CCCCCC1)Nc1ccc(Cl)cn1 | 1.45
16 | COc1cc(C(=O)N2CCN(CCCc3ccccc3)CC2)cc(OC)c1OC | -9.98
17 | O=C(c1ccccc1)c1cccn1CC(=O)N1CCN(c2ccccc2)CC1 | -9.33
18 | COc1ccc(C(=O)N(C)Cc2ccccc2)cc1Br | -8.29
19 | CCCOc1ccc(C(=O)NNC(=S)NC(=O)c2ccccc2)cc1 | 23.4
20 | COc1ccc(C2=NS(=O)(=O)N(C)C(C(=O)NCc3ccccn3)=C2)cc1OC | -4.15
21 | CCOC(=O)C1CCN(C(=O)COc2ccc(N(C)S(=O)(=O)c3ccc(C)cc3)cc2)CC1 | -57.7
22 | OC(COc1cccc2ccccc12)CN1CCN(c2ccc(Cl)cc2)CC1 (stereo not shown) | -3.42

Row | Structure (SMILES) | hERG current change (%, negative = inhibition) at 10uM [%]
23 | CCOC(=O)c1[nH]ncc1CN1CCCC(C(=O)c2cccc(Cl)c2)C1 (stereo not shown) | -22.6
24 | Cc1cc(Cl)ccc1OCC(=O)NC1CCCC1 | -22.2
25 | O=C(CSc1nnnn1C1CCCCC1)NNC(=O)c1ccco1 | 11.3
26 | O=C(CN1CCN(S(=O)(=O)c2ccccc2)CC1)Nc1ccccc1Cl | -6.93
27 | Cc1ccc(-c2cc(C(=O)NCc3ccccn3)no2)cc1 | 0.477
28 | Cc1ccc(CC2CC(=O)N(CCc3ccc4c(c3)OCO4)C2=O)cc1 (stereo not shown) | 3.17
29 | C=CCn1c(SCC(=O)c2ccc(NS(=O)(=O)c3ccccc3)cc2)nnc1-c1cccs1 | -19.5
30 | CCC(C)NC(=O)c1cn(CC)c2cc(N3CCN(C(=O)c4ccco4)CC3)c(F)cc2c1=O (stereo not shown) | -55.2
31 | Cc1nn(C)c(C)c1/C=N/NC(=O)c1csc2ccccc12 | -2.45
32 | COc1ccc(CCC(=O)NCC(c2ccco2)N2CCc3ccccc32)cc1 (stereo not shown) | -44.2
33 | CCOC(=O)C(C(=O)Nc1ccc(C)cc1)C1CCCCC1 (stereo not shown) | 0.407
34 | CSc1ccc(NC(=O)CC(C)=O)cc1 | -21.3
35 | COc1ccc(N2CCCC2)c(NC(=O)COc2ccccc2Cl)c1 | 14.8
36 | O=c1[nH][nH]c(C(F)(F)F)c1C=NCc1ccc(Cl)cc1 | -1.88
37 | Cc1nnc(NC(=O)CSc2nnc(CNC(=O)C34CC5CC(CC(C5)C3)C4)n2C2CCCCC2)s1 | 2.98
38 | CC(=O)Nc1ccc(C)cc1 | 12.2
39 | Cc1cccc(-n2c(SCC(=O)Nc3nnc(C)s3)nnc2-c2ccoc2C)c1 | -63.9
40 | Cn1cnnc1SCC(=O)Nc1ccccc1C(=O)NC1CCCC1 | 11.8
41 | CCN(c1ccc(NS(=O)(=O)c2cc(Cl)ccc2Cl)cc1)C(C)C | -0.282
42 | CCC[C@@H]1CCCO[C@@](C(=O)NCc2ccccn2)(C(F)(F)F)C1 | -1.97
43 | COc1c(C=O)cc2c3c1CCCN3CCC2 | 23.3
44 | CCC1CCCCN1Cc1nc(Cc2ccccc2Cl)no1 (stereo not shown) | -10.4

Row | Structure (SMILES) | hERG current change (%, negative = inhibition) at 10uM [%]
45 | COc1cc(CNCC2CCCO2)ccc1OCC(N)=O.Cl (stereo not shown) | 16.3
46 | C=CCn1c(SCc2csc(C)n2)nc2sc3c(c2c1=O)CCCCC3 | -8.41
47 | O=P(COCCO)(c1ccccc1)c1ccccc1 | -4.96
48 | CCCCn1c(N)c(N(CCOC)C(=O)CSCC(=O)Nc2cccc(C)c2)c(=O)[nH]c1=O | 11.5
49 | CCOC(=O)CC1COCCN1C(=O)c1cc(COc2ccc(F)c(F)c2)on1 (stereo not shown) | -61.5
50 | CCOC(=O)C1(CCOc2ccccc2)CCN(Cc2cccc(O)c2)CC1 | -63.1
51 | C=CCc1ccc(OCC(O)CN2CCN(Cc3ccccc3)CC2)c(OC)c1.Cl (stereo not shown) | -77
52 | Cc1ccc2c(c1)C1CN(C)CCC1N2C(=O)c1cccnc1Cl.Cl (stereo not shown) | 1.59
53 | COc1ccc(NC(=O)CCC(=O)Nc2nnc(CC(C)C)s2)cc1Cl | 20
54 | CN(Cc1ccccc1)Cc1nc2c(c(=O)n(C)c(=O)n2C)n1CCCc1ccccc1 | -50.3
55 | COc1ccc2oc(C(=O)NCc3cc(OC)c(OC)cc3OC)c(C)c2c1 | 0.174
56 | O=C(COc1ccccc1)N1CCN(S(=O)(=O)c2cccc([N+](=O)[O-])c2)CC1 | -47.3
57 | COc1cccc(N2CCN(C(=O)NC3CCCCC3)CC2)c1 | 2.57
58 | O=C(N/N=C/c1cccnc1)c1ccccc1 | 17.3
59 | CCOc1ccccc1NC(=O)c1cnc(NS(=O)(=O)c2ccccc2)nc1 | 17.8
60 | Clc1cc(Br)ccc1OCCOCCN1CCOCC1 | -36.7
61 | COc1ccc(Nc2cc(C)nc3ccc(OC)cc23)cc1 | -52.3
62 | Cc1ccc(S(=O)(=O)Cc2ccc(C(=O)N3CCN(c4cc(C)ccc4C)CC3)o2)cc1 | -18.7
63 | CCOC(=O)/C(=C\c1c[nH]c2ccccc12)NC(C)=O | 0.157
64 | CC(=O)Nc1cc(C(C)C)c(O)c(C(C)C)c1 | -4.37
65 | N#CC1(NC(=O)COC(=O)C23CC4CC(CC(O)(C4)C2)C3)CCCCC1 | 4.38
66 | O=C(c1cc(=O)c2ccccc2o1)N1CCN(c2ccccc2)CC1 | 1.71

Row | Structure (SMILES) | hERG current change (%, negative = inhibition) at 10uM [%]
67 | Cc1ccccc1Cn1cc(NC(=O)CCCn2nc([N+](=O)[O-])cc2C)cn1 | -7.52
68 | COc1ccc(N2C(=O)CCC(C(=O)Nc3ccccn3)C2c2ccc(OC)c(OC)c2)cc1 (stereo not shown) | 8.15
69 | CCCCNC(=O)C1CCN(Cc2ccccn2)CC1 | 12
70 | OC1(c2cccc(C(F)(F)F)c2)CCN(CCN2CCCCC2)CC1 | -3.82
71 | O=C(O)c1c(-n2cccc2)sc2c1CCCC2 | 24.4
72 | COc1ccc(OCC(=O)N2CCN(C(=O)COc3ccc(Br)cc3)CC2)cc1 | -71.9
73 | O=c1c2ccccc2ncn1CCOCCOc1ccc([N+](=O)[O-])cc1 | -64.3
74 | COc1ccc(CCN2C(=O)CSC2c2cccc([N+](=O)[O-])c2)cc1OC (stereo not shown) | -3.39
75 | CCN(CC)CCCNC(=O)c1ccc(CS(=O)(=O)c2ccccc2OC)o1 | 16.3
76 | CCOCCn1c(SCc2ccc(F)cc2)nc2c1c(=O)[nH]c(=O)n2C | -19.5
77 | Cl.O=S(=O)(c1ccc2ccccc2c1)N(CC(O)CN1CCOCC1)c1ccccc1 (stereo not shown) | -47.9
78 | O=C(CN1CCN(CC(=O)Nc2ccc(-c3ccccc3)cc2)CC1)Nc1ccc(F)cc1 | -66.2
79 | CN(C)c1ccc(NC(=S)NC(=O)/C=C/c2ccc(Cl)cc2)cc1 | 2.39
80 | OC1(c2cccc(C(F)(F)F)c2)CCN(Cc2nnnn2Cc2ccccc2)CC1 | 10.4
81 | CC1CC(C)CN(C(=O)c2ccc3ccccc3c2)C1 (stereo not shown) | -19.2
82 | O=C(Nc1ccccc1N1CCCC1)C1CCN(C(=O)c2ccc(Cl)cc2)CC1 | -59.8
83 | CCOC(=O)N1CCC(N2C(=O)c3ccccc3C2Nc2cc(C(=O)OC)cc(C(=O)OC)c2)CC1 (stereo not shown) | -17.5
84 | CCCc1nnc(SCC(=O)O)n1/N=C/c1ccc2c(c1)OCO2 | -7.5
85 | Clc1ccc(C(c2ccccc2)N2CCNCC2)cc1 (stereo not shown) | -22.7
86 | Nc1nc(CSC(=S)N2CCN(c3ccccc3)CC2)nc(Nc2ccccc2)n1 | 0.151
87 | CC1CC(C)CN(C(=O)CNS(=O)(=O)c2ccc(Br)s2)C1 (stereo not shown) | -1.92
88 | CNCc1ccccc1Sc1cccc(O)c1.O=C(O)/C=C\C(=O)O | 7.03
